{"source": "PubChem BioAssay AID2284383", "about": "(EPA ToxCast)", "note": "Inconclusive results are not listed. Activity calls are given as the source filed them. How the source made its calls: active means hit-call score of the fitted dose curve at least 0.9, where 1 is the maximum; inconclusive means response in the unintended direction; inactive means score below 0.9."}
{"target": "human Retinoic Acid Receptor gamma (RARg) Agonism, RARG (gene 5916) (UniProt P13631)", "sequence (P13631 whole entry, looked up)": "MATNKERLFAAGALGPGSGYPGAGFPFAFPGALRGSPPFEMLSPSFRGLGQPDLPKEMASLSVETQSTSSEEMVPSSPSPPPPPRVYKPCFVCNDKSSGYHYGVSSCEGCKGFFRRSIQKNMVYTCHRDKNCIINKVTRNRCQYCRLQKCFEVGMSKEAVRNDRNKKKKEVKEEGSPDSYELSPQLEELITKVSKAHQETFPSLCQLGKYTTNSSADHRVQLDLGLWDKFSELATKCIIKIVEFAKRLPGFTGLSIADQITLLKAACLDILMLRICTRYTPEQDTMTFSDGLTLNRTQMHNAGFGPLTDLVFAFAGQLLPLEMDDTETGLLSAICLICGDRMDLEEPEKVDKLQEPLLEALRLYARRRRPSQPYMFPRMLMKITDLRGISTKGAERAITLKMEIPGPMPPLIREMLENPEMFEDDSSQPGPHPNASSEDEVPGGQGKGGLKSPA", "assay": "ERF_TW_NR_COA_hRARG: Eurofins (ERF) Nuclear Receptor (NR) Functional Coactivator Assay for human Retinoic Acid Receptor gamma (RARg) Agonism", "description": "ERF_TW_NR_COA_hRARG is a biochemical, single-readout assay that uses extracted gene-proteins in a cell-free assay. Measurements were taken 16 hours after chemical dosing in a 96-well plate. […] It is designed to measure FRET using a type of binding reporter as detected by fluorescence intensity of AM580 with fluorimetry technology.Data from the assay component ERF_TW_NR_COA_hRARG was analyzed at the assay endpoint, ERF_TW_NR_COA_hRARG, in the positive analysis fitting direction relative to DMSO as the negative control and baseline of activity. Using a type of binding reporter, gain-of-signal activity can be used to understand changes in binding as they relate to gene RARG. To generalize the intended target to other relatable targets, this assay endpoint is annotated to the nuclear receptor intended target family, where the subfamily is non-steroidal.\nHuman recombinant retinoic acid receptor […] (RARgamma) receptors expressed in bacteria are used. Test compound and/or vehicle is incubated with the 25 nM receptors and binding buffer in modified Tris-HCl buffer pH 7.4 for 16 hours at 4C. Determination of the amount of complex formed is read spectrofluorimetrically (excitation:337 nm, emission:620/665 nm). Test compound-induced increase in fluorescence by 50 percent or more (>/= 50%) relative to the 0.3 uM AM580 response indicates possible RARgamma receptor agonist activity. […] Membrane protein may change from lot to lot, the concentration used will be adjusted if necessary."}
{"smiles": "ClC1=C(Cl)[C@]2(Cl)[C@@H]3[C@H]4C[C@H]([C@@H]5O[C@H]45)[C@@H]3[C@@]1(Cl)C2(Cl)Cl", "AC50": "6.15 µM (active)"}
{"smiles": "Cc1ccc2cc3c(ccc4ccccc43)c3c2c1CC3", "outcome": "inactive"}
{"smiles": "ClC1=C(Cl)[C@]2(Cl)[C@@H]3[C@@H]4C[C@@H]([C@H]5O[C@@H]45)[C@@H]3[C@@]1(Cl)C2(Cl)Cl", "AC50": "6.6 µM (active)"}
